Drawing on publication PMC7862700, “An all-to-all approach to the identification of sequence-specific readers for epigenetic DNA modifications on cytosine”, this text covers binding signal for 8 sequences.

Assay in all cases: DAPPL (digital affinity profiling via proximity ligation, sequencing); 10 mM Tris-HCl pH 7.5, 50 mM NaCl, 1 mM DTT, 4% glycerol, room temperature, 30 min; GST-TFs on glutathione beads, 16-mer random dsDNA library, 0.1% formaldehyde crosslink after washing; high values mean tight binding
Settings in all cases: protein: recombinant; tags: N-terminal GST; dsDNA, one strand shown

The target in test [1] is T1, FLI1 (Homo sapiens, UniProt Q01543 1-452).
T1 sequence: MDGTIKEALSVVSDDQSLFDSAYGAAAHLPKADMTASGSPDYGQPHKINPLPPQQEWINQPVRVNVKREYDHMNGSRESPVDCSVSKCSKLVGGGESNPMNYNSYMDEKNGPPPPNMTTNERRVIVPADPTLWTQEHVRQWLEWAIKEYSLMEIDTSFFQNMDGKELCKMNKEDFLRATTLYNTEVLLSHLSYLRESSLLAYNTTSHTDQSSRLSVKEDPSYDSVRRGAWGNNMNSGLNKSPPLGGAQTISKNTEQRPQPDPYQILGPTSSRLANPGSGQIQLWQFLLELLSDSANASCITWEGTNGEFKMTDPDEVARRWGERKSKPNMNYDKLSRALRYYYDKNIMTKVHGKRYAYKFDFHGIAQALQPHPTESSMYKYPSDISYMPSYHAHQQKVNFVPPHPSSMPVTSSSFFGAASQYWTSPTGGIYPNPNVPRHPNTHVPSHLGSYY
The essentials: (§1)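 Binding signal is each hexamer's read frequency for a factor divided by its frequency in the tag-only sample. The factors were GST-fused human transcription factors from yeast, captured on glutathione beads, DNA-barcoded and pooled with that sample. Pools were incubated with 200 nmole of a random double-stranded 16-mer DNA library in Tris/NaCl/DTT/glycerol buffer at room temperature for 30 min, then washed, crosslinked with 0.1% formaldehyde, proximity-ligated with BsaI/T4 ligase (1 h, 37 °C), PCR-amplified and sequenced on an Illumina NextSeq500.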

The target of test [2] is T2, ELK1 (Homo sapiens, UniProt P19419 1-428).
T2 sequence: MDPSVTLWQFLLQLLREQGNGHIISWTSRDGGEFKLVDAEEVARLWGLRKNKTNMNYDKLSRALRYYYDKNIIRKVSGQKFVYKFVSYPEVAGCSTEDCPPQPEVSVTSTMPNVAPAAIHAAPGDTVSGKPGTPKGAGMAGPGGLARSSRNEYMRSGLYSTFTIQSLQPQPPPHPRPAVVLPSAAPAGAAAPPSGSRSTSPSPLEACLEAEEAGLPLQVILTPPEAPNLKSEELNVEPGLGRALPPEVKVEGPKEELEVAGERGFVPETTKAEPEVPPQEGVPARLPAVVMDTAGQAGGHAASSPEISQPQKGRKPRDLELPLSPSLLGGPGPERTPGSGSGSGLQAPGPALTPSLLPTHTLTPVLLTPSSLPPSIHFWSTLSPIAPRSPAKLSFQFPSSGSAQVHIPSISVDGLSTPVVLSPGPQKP
In a few lines:
as §1

The target in test [3] is T3, GABPA (Homo sapiens, UniProt Q06546 1-454).
T3 sequence: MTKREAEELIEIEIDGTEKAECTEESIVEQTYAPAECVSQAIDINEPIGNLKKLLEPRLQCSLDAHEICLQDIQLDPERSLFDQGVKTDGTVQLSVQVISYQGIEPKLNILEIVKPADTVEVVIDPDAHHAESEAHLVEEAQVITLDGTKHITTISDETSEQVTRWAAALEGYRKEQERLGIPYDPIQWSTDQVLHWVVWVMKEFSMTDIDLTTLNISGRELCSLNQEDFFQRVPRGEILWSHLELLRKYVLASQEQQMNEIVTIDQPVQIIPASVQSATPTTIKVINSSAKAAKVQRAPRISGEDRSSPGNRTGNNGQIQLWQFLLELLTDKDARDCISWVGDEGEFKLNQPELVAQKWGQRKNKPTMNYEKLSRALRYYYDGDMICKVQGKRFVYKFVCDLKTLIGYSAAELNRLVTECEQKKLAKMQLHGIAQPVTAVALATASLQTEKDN
In a few lines:
as §1

Test [4] has as its target T4, ERG (Homo sapiens, UniProt P11308 1-479).
T4 sequence: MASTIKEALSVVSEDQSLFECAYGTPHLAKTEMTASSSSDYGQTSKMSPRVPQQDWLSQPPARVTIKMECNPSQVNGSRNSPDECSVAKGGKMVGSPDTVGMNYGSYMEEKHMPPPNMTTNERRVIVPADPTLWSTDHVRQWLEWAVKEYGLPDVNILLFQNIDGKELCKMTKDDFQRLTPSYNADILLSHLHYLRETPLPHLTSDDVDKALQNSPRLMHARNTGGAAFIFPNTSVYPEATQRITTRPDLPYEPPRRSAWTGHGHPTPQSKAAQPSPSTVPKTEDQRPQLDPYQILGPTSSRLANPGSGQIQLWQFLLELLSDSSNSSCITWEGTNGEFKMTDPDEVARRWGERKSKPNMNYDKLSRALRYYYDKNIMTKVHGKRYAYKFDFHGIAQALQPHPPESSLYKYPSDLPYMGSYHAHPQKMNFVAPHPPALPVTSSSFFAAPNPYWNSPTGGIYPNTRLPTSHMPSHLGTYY
The essentials: as §1

In test [5] the target is ELF1 (Homo sapiens, UniProt P32519 1-619). The essentials:
as §1

Test [6] has as its target T5, EHF (Homo sapiens, UniProt Q9NZC4 1-300).
T5 sequence: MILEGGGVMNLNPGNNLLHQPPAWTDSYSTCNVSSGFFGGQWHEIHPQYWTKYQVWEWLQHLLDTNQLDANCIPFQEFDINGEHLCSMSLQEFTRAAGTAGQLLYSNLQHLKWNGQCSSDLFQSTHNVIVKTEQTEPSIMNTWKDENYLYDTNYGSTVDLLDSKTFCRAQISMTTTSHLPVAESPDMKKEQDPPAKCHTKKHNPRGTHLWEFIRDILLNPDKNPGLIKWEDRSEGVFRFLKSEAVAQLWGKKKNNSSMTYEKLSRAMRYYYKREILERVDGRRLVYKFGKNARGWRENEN
In a few lines: as §1

For test [7], the target named is SPI1 (Homo sapiens, UniProt P17947 1-270). In a few lines: as §1
Test [8] has as its target SPIB (Homo sapiens, UniProt Q01892 1-262). In a few lines:
as §1

In test [9] the target is T6, ELK3 (Homo sapiens, UniProt P41970 1-407).
T6 sequence: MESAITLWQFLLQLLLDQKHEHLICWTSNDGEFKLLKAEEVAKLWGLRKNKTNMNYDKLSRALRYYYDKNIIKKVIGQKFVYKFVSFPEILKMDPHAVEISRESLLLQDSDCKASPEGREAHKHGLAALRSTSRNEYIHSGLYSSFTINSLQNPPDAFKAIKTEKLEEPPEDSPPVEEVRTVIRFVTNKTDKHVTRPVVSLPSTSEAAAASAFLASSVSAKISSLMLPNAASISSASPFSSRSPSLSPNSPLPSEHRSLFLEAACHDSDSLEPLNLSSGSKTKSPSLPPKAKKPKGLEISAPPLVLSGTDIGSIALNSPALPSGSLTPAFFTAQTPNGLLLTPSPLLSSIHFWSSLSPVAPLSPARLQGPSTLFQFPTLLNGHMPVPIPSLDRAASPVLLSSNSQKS
In a few lines:
as §1

Sequence of ELF1 (P32519 whole entry): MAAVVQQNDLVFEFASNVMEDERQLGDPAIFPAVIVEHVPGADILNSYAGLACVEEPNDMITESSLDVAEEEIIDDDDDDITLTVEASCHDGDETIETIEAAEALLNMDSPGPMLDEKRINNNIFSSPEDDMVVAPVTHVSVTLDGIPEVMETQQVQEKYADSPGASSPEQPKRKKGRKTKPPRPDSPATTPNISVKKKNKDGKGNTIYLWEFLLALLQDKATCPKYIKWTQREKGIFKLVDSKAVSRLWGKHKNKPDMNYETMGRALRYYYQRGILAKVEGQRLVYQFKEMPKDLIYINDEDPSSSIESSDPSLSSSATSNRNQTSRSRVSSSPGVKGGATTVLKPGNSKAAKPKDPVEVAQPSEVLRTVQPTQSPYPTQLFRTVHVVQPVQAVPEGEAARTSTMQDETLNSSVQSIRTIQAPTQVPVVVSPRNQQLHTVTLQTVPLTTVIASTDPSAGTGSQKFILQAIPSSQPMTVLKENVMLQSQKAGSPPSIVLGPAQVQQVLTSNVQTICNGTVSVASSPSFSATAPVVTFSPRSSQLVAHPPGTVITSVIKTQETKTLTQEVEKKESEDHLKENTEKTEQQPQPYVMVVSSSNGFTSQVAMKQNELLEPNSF
Sequence of SPIB (Q01892 whole entry): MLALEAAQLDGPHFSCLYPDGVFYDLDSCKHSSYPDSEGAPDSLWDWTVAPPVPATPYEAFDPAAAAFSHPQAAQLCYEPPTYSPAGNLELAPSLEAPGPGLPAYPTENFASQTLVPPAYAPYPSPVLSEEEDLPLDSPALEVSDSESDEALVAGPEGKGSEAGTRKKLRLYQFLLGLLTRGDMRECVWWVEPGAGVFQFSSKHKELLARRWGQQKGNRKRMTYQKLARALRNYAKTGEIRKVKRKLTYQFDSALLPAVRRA

Consider GACTCT, for which the binding signal in [1] is 1.3 fold enrichment (6-mer frequency, TF over GST control); in test [2] it was 1.28 fold enrichment (6-mer frequency, TF over GST control); in [3], 1.37 fold enrichment (6-mer frequency, TF over GST control); in test [4], 1.34 fold enrichment (6-mer frequency, TF over GST control); in test [5] it was 1.37 fold enrichment (6-mer frequency, TF over GST control); in [6] it was 1.27 fold enrichment (6-mer frequency, TF over GST control). Moreover, the binding signal in test [7] is 1.2 fold enrichment (6-mer frequency, TF over GST control); in test [8] it was 1.37 fold enrichment (6-mer frequency, TF over GST control); in test [9] it was 1.2 fold enrichment (6-mer frequency, TF over GST control).
As to CACAAG, the binding signal is 1.2 fold enrichment (6-mer frequency, TF over GST control) in test [1]; 1.17 fold enrichment (6-mer frequency, TF over GST control) in test [2]; 1.15 fold enrichment (6-mer frequency, TF over GST control) in [3]; 1.09 fold enrichment (6-mer frequency, TF over GST control) in test [4]; 1.18 fold enrichment (6-mer frequency, TF over GST control) in [5]; 1.14 fold enrichment (6-mer frequency, TF over GST control) in [6]. In addition, the binding signal in [7] was 1.12 fold enrichment (6-mer frequency, TF over GST control); in test [8], 1.13 fold enrichment (6-mer frequency, TF over GST control); in test [9], 1.16 fold enrichment (6-mer frequency, TF over GST control).
In the case of CTAGTT, the binding signal in [1] is 1.37 fold enrichment (6-mer frequency, TF over GST control); in test [2], 1.4 fold enrichment (6-mer frequency, TF over GST control); in test [3], 1.42 fold enrichment (6-mer frequency, TF over GST control); in [4] it was 1.3 fold enrichment (6-mer frequency, TF over GST control); in [5], 1.31 fold enrichment (6-mer frequency, TF over GST control); in test [6], 1.23 fold enrichment (6-mer frequency, TF over GST control). For the same sequence, the binding signal was 1.34 fold enrichment (6-mer frequency, TF over GST control) in [7]; 1.48 fold enrichment (6-mer frequency, TF over GST control) in [8]; 1.21 fold enrichment (6-mer frequency, TF over GST control) in [9].
With AAAAAG, the binding signal in test [1] was 1.18 fold enrichment (6-mer frequency, TF over GST control); in test [2] it was 1.18 fold enrichment (6-mer frequency, TF over GST control); in test [3], 1.25 fold enrichment (6-mer frequency, TF over GST control); in test [4], 1.19 fold enrichment (6-mer frequency, TF over GST control); in test [5], 1.13 fold enrichment (6-mer frequency, TF over GST control); in test [6], 1.22 fold enrichment (6-mer frequency, TF over GST control). Further, the binding signal was 1.72 fold enrichment (6-mer frequency, TF over GST control) in test [7]; 1.29 fold enrichment (6-mer frequency, TF over GST control) in [8]; 1.2 fold enrichment (6-mer frequency, TF over GST control) in test [9].
Consider ACGCCT, for which the binding signal is 1.16 fold enrichment (6-mer frequency, TF over GST control) in test [1]; 1.24 fold enrichment (6-mer frequency, TF over GST control) in [2]; 1.21 fold enrichment (6-mer frequency, TF over GST control) in test [3]; 1.2 fold enrichment (6-mer frequency, TF over GST control) in test [4]; 1.29 fold enrichment (6-mer frequency, TF over GST control) in test [5]; 1.12 fold enrichment (6-mer frequency, TF over GST control) in test [6]. For the same sequence, the binding signal in [7] was 1.14 fold enrichment (6-mer frequency, TF over GST control); in test [8], 1.2 fold enrichment (6-mer frequency, TF over GST control); in test [9], 1.21 fold enrichment (6-mer frequency, TF over GST control).
TTAGCA: the binding signal is 1.21 fold enrichment (6-mer frequency, TF over GST control) in test [1]; 1.19 fold enrichment (6-mer frequency, TF over GST control) in test [2]; 1.16 fold enrichment (6-mer frequency, TF over GST control) in test [3]; 1.3 fold enrichment (6-mer frequency, TF over GST control) in test [4]; 1.18 fold enrichment (6-mer frequency, TF over GST control) in [5]; 1.21 fold enrichment (6-mer frequency, TF over GST control) in test [6]. Also, the binding signal is 1.15 fold enrichment (6-mer frequency, TF over GST control) in test [7]; 1.15 fold enrichment (6-mer frequency, TF over GST control) in [8]; 1.17 fold enrichment (6-mer frequency, TF over GST control) in [9].
Consider AATCAC, for which the binding signal in test [1] is 1.03 fold enrichment (6-mer frequency, TF over GST control); in [2], 1.08 fold enrichment (6-mer frequency, TF over GST control); in test [3], 1.15 fold enrichment (6-mer frequency, TF over GST control); in test [4], 1.08 fold enrichment (6-mer frequency, TF over GST control); in test [5], 1.14 fold enrichment (6-mer frequency, TF over GST control); in test [6], 1.08 fold enrichment (6-mer frequency, TF over GST control). The binding signal is 1.12 fold enrichment (6-mer frequency, TF over GST control) in [7]; 1.07 fold enrichment (6-mer frequency, TF over GST control) in [8]; 1.12 fold enrichment (6-mer frequency, TF over GST control) in [9].
Consider AATGGC, for which the binding signal in test [1] was 1.32 fold enrichment (6-mer frequency, TF over GST control); in [2], 1.33 fold enrichment (6-mer frequency, TF over GST control); in [3] it was 1.37 fold enrichment (6-mer frequency, TF over GST control); in test [4] it was 1.43 fold enrichment (6-mer frequency, TF over GST control); in test [5], 1.39 fold enrichment (6-mer frequency, TF over GST control); in test [6] it was 1.5 fold enrichment (6-mer frequency, TF over GST control). The binding signal in test [7] is 1.39 fold enrichment (6-mer frequency, TF over GST control); in test [8], 1.37 fold enrichment (6-mer frequency, TF over GST control); in test [9] it was 1.26 fold enrichment (6-mer frequency, TF over GST control).
